Reference: PubChem BioAssay (NCI)
This is part of a sample that, as a whole, favours compounds with a hit. Of some 83,000 tested, about 20% had one in any assay.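 Method: cells in 96-well plates; compound added at one concentration; 48 h incubation; percent growth measured; values under 10 scored active.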 Unmarked numbers belong to inactive results. Calls of active or inactive are those of the source.

Tested on: RXF 393 renal
Assay: NCI-60 one-dose screen, 48 h (100 = growth as untreated, 0 = no growth, -100 = all killed)
Settings: 10 µM unless noted

Going from `C=CCN=C(N)SCCCCCCSC(N)=NCC=C` to `CCOC(=O)C(=Cc1cccc(C#N)c1)C(=O)OCC`, the growth falls from 109% to 33.5%.

Going from `COc1cccc(NC(=O)c2cccc(C3CCc4c(cc(OC)c(OC)c4OC)O3)c2)c1` (centres undefined) to `COc1cc(-c2nc(NC(C)=O)sc2-c2ccnc(NCCNS(=O)(=O)c3ccccc3)n2)ccc1Cl`, the growth falls from 88.9% to 36.7%.

First: Cn1c(O)c(C(/C=C/c2ccccc2)=Nc2ccccc2N)c(=O)n(C)c1=O
Second: COc1ccccc1-n1c(-c2cc(O)ccc2C)cn2c3c(=O)[nH]c(=O)n(C)c3nc12
The growth of the first is higher: 109% for the first, 19.2% for the second.

Compared with `CC1=C(C(=O)n2c3ccccc3c3ccccc32)C(c2cccc([N+](=O)[O-])c2)C(C(=O)n2c3ccccc3c3ccccc32)=C(C)N1`, `O=C(O)c1cn(C2CC2)c2cc(N3CCN(C(=O)N/N=C/c4ccccc4)CC3)c(F)cc2c1=O` is lower in growth: 111% for the first, 104% for the second.

Compared with `Cc1ccc(C)n1/C=C/n1c(C)ccc1C`, `C/C(=N\Nc1nc(C)cs1)c1cc2ccccc2o1` is higher in growth: 102% for the first, 120% for the second.

`CCN1CCN(CC(=O)Nc2nc3ccc(NCc4ccc(Br)cc4)cc3s2)CC1` gave a growth of 63.9%.

With `COc1cc(C2C3=C(COC3=O)N(CCO)c3cc4c(cc32)OCCO4)cc(OC)c1OC` (centres undefined) the growth was -8.9% (active).
In the case of `COc1ccc2[nH]cc(-c3nc(-c4cn(C)c5ccncc45)cs3)c2c1`, the growth was -86.8% (active).
For `CC1(C)CCC(S(=O)(=O)c2ccc3c(c2)/C(=N\O)c2cc(S(=O)(=O)N4CCN(c5ccc(F)cc5O)CC4)ccc2-3)CC1`, the growth was -90% (active).
